HTT ATP protect: Huntington cell model cytoprotection by ATP luminescence; Potency, µM (doses to about 56.4 µM), usual class: activators; PC12 HTT-Q103 induced, cytoprotection, ATP luminescence, 40 h; 230,000 compounds, 0.14% hits; AID 1471; also: nearly all actives have a fitted effect of over 45% in size
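Huntington model: PC12 line, ecdysone-inducible HTTQ103 exon1–GFP, tebufenozide 100 nM. Test articles in a dose series. Endpoint luminescence from cellular ATP.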
JMJD2E inh: JMJD2E (human) inhibition; 230,000 compounds, 1.6% hits; Potency, µM (series often up to 57.1 µM), actives largely listed as inhibitors; JMJD2E catalytic domain, FDH-coupled NADH fluorescence (FDH is formaldehyde dehydrogenase); AID 2147; B2RXH2; active = well fitted inhibition curve with a large enough effect, not every such curve was filed as active; inconclusive = small, poorly fitted or top-dose-only effect, or another doubt; inactive = no such curve, though single readings can be large or run the other way; also: nearly all actives have a fitted effect of over 50% in size
HttQ103 aggreg: mutant huntingtin aggregation inhibition; AID 1688; PC12 HttQ103-GFP aggregates, Acumen cytometry, 40 h; Potency, µM (top dose mostly 46.1 µM), hits mostly inhibitors; 220,000 compounds, 1.1% hits; also: nearly all actives have a fitted effect of over 60% in size
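Steps: seed 1500 PC12 HTTQ103-GFP cells/well; add tebufenozide, 100 nM final; add compound titration; add ATPLite reagent; quantify GFP aggregates by laser scanning cytometry.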
HPGD block: blocks human HPGD enzyme activity; Potency, µM, usual class: inhibitors; P15428; purified HPGD, NADH fluorescence kinetic, PGE2 substrate; AID 894; 150,000 compounds, 4.3% hits; active = well fitted inhibition curve with a large enough effect, not every such curve was filed as active; inconclusive = small, poorly fitted or top-dose-only effect, or another doubt; inactive = no such curve, though single readings can be large or run the other way
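20 nM HPGD preincubated 15 min at room temperature with compound in 50 mM Tris-HCl pH 8, 0.01% Tween 20. Started with 1 mM NAD+ and 30 uM prostaglandin E2; NADH fluorescence (360/450 nm) read 5 times over 30-s intervals, last minus first.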
CBFb-RUNX1 inh: CBF-beta/RUNX1 interaction disruption. 230,000 tested, under 10 active. AID 1477. Potency, µM (doses to about 59.8 µM), actives largely listed as inhibitors. Q01196+Q13951. AlphaScreen CBFb-His/RUNX1-biotin binding, biochemical
Target sequence (Q01196 whole entry, looked up): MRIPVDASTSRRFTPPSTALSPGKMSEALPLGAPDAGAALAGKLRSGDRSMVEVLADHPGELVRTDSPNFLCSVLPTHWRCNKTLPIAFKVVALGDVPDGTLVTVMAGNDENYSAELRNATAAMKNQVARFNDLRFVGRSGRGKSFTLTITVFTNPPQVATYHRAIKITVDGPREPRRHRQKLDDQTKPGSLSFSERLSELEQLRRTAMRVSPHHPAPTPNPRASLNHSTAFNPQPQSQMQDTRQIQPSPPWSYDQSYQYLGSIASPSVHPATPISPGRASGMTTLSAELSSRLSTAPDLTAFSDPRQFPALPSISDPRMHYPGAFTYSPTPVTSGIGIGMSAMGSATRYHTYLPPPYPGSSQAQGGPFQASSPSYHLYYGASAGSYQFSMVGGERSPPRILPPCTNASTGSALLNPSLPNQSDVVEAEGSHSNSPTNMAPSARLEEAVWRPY
Target sequence (Q13951 whole entry, looked up): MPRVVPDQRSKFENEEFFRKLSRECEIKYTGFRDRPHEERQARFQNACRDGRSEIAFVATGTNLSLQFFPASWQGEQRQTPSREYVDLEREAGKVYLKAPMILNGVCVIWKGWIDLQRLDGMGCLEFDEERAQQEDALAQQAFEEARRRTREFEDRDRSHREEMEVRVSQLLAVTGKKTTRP
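CBFb-His/RUNX1-biotin, 30 nM each, preincubated 20 min RT; compound 15 min RT; Ni + streptavidin beads 50 ng each, 90 min RT; AlphaScreen read.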
ALDH1A1 block: ALDH1A1 (human) enzyme inhibition | Purified ALDH1A1, NADH fluorescence, propionaldehyde substrate | Potency, µM (top dose mostly 75.3 µM), actives largely listed as inhibitors | 220,000 compounds, 7.3% hits; active = well fitted inhibition curve with a large enough effect, not every such curve was filed as active; inconclusive = small, poorly fitted or top-dose-only effect, or another doubt; inactive = no such curve, though single readings can be large or run the other way
Of the large screens only hits and unclear results are named; the others gave an inactive call; ! = a repeat was not active. Only some compounds are listed: those with a hit (about 9.8% of all), similar ones and a draw of the others. Unless noted, calls follow the shape of the dose curve; as a rule, active = well fitted curve in the direction sought with a large enough effect; inconclusive = small, poorly fitted or top-dose-only effect, or another doubt; inactive = no such curve, though single readings can be large; an effect the other way counts as inactive or inconclusive.

c1cc2c(cc1-c1[nH]ncc1CN1C[C@H]3CC[C@H]1C3)OCO2	ALDH1A1 block inconclusive (no result: HPGD block)
COc1cccc(S(=O)(=O)c2nc(C)c3c(n2)CCC3)c1	ALDH1A1 block 6.31µM (no result: HPGD block)
O=C(O)COc1ccc(Oc2ccccc2)cc1	none
Cc1nc2cc(NC(=O)c3ccc(N4C(=O)CCC4=O)cc3)ccc2s1	none (no result: HPGD block)
COc1ccc(C(C)=O)cc1COC(=O)CNC(=O)c1ccc(Cl)cc1	HPGD block 16µM
CCN(c1ccc(NC(=O)COC(=O)/C=C/c2cccs2)cc1)C(C)C	CBFb-RUNX1 inh inconclusive, ALDH1A1 block 0.13µM (no result: HPGD block)
O=C(CSC1=NCCS1)N1CCCCCC1	HPGD block 28.2µM
COC(=O)c1cc2oc(C)cc2n1CC(=O)N1CCCc2ccccc21	JMJD2E inh inconclusive, ALDH1A1 block 20µM
COc1ccc(/C=C\c2nc(=O)c3ccccc3o2)cc1	none (no result: HPGD block)
COC(=O)CSC1=C(C#N)C(c2ccc(C(C)C)cc2)CC(=O)N1 (stereo unspecified)	ALDH1A1 block inconclusive
COc1ccc(Br)cc1C1CC(=O)N2CN(C)CSC2=C1C#N (stereo unspecified)	HPGD block 12.6µM, ALDH1A1 block 7.08µM
COc1ccc2cc(C(=O)NCC(=O)O)sc(=O)c2c1OC	JMJD2E inh inconclusive
Cn1c(N)c(C(=O)Nc2ccccc2F)sc1=S	ALDH1A1 block inconclusive (no result: HPGD block)
Cc1ccc(O)c(-c2cc(C(=O)NCc3ccncc3)[nH]n2)c1	HPGD block 5.01µM
O=S1(=O)C2CC3CCC2(CN1Cc1ccccc1)O3 (stereo unspecified)	none (no result: HTT ATP protect, JMJD2E inh, HttQ103 aggreg, HPGD block, ALDH1A1 block)
COc1ccc(CNC(=O)c2cccs2)cc1	HPGD block 14µM, ALDH1A1 block inconclusive
CCN(CC)S(=O)(=O)c1ccc(N2CCCCC2)c(NC(=O)/C=C/c2cc(OC)c(OC)c(OC)c2)c1	HTT ATP protect inconclusive, JMJD2E inh inconclusive, ALDH1A1 block 13µM
O=C(NCc1ccc2c(c1)OCO2)c1cccc(Cl)c1	HPGD block 3.5µM
Cn1c(=O)c(=O)n(C)c2cc(S(=O)(=O)N3CCCC3C(=O)NCc3cccs3)ccc21 (stereo unspecified)	JMJD2E inh inconclusive (no result: HPGD block, ALDH1A1 block)
O=C(Cc1ccc(Cl)cc1)c1c[nH]c(C(=O)NCCCN2CCOCC2)c1	none (no result: HPGD block)
COc1ccccc1-n1cnnc1SCC(=O)N1CC(=O)Nc2ccccc21	ALDH1A1 block 4.5µM
Cc1ccc(C)c(NC(=O)c2sc(Cl)nc2C)c1	none
COc1ccc(Cl)cc1NC(=S)N1CCN(C(=O)c2ccco2)CC1	ALDH1A1 block inconclusive
CCOC(=O)C1=C(CBr)NC(=O)NC1C (stereo unspecified)	ALDH1A1 block 14µM (no result: HPGD block)
COc1ccc(CCNC(=O)COc2ccc(C)nc2[N+](=O)[O-])cc1	ALDH1A1 block inconclusive (no result: HPGD block)
Cc1cnc(NC(=O)c2c(-c3ccccc3)noc2C)s1	none (no result: HPGD block, ALDH1A1 block)
CCc1nnc(NC(=O)C2CCCCC2)s1	HPGD block inconclusive, ALDH1A1 block 25µM
C=C1CCC2[C@](C)(CO)[C@H](O)CC[C@@]2(C)[C@@H]1C/C=C1/C(=O)OC[C@H]1O (stereo partly specified)	HTT ATP protect 7.1µM (no result: HttQ103 aggreg)
CC(C)Cn1cc(C(=O)N2CCOCC2)c2c3ccccc3n(C)c2c1=O	none (no result: HPGD block)
CC(C)(C)C1CCc2sc(-c3nnc(CCl)o3)cc2C1 (stereo unspecified)	ALDH1A1 block 22µM (no result: HPGD block)
c1ccc(-c2noc(CN3CCc4sccc4C3)n2)cc1	none (no result: HTT ATP protect, HttQ103 aggreg, HPGD block)
O=C(/C=C/C=C/c1ccc2c(c1)OCO2)N1CCCCC1	JMJD2E inh inconclusive, HPGD block 16µM, ALDH1A1 block inconclusive (no result: HttQ103 aggreg)
COc1ccccc1-n1nnnc1SCc1cc2c(cc1Br)OCO2	HttQ103 aggreg inconclusive, HPGD block inconclusive, ALDH1A1 block 4.5µM
COc1ccccc1-c1cc(C(=O)NCc2ccco2)no1	HPGD block 20µM
O=c1oc2ccccc2c(N2CCCCC2)c1CN1CCCC1	none
COc1ccc(C2C(C(=O)NCc3ccco3)CCC(=O)N2c2ccc(OC)cc2)cc1 (stereo unspecified)	ALDH1A1 block 11.2µM
COc1ccc2c(c1)O[C@@H](c1cccc(C(F)(F)F)c1)[C@H](OC(=O)NCCOc1ccccc1)C2=O	none (no result: HTT ATP protect, HttQ103 aggreg)
CC(=O)Nc1sc(N/N=C\c2ccccc2)nc1-c1cccs1	ALDH1A1 block inconclusive
CNC(=O)c1c(NC(=O)C(C)C)sc2c1CCC2	none (no result: HPGD block, ALDH1A1 block)
Cc1ccc(S(=O)(=O)C2(C(=O)Nc3ccc(C(C)C)cc3)CC2)cc1	none (no result: HPGD block)
CCOCC(=O)Nc1nnc(C2CCCCC2)s1	ALDH1A1 block 19µM
CC1CCCN(C(=S)SCC(=O)O)C1 (stereo unspecified)	none
COc1ccccc1OCCNC(=O)c1cccs1	HPGD block 16µM
Cc1cc(Cl)ccc1NC(=S)Nc1cccnc1	none
CN1CCN(C(=O)C2=C[C@@H](c3ccccc3)C[C@@H](OCc3ccc(CO)cc3)O2)CC1	ALDH1A1 block 12.6µM (no result: HPGD block)
COCCn1nnnc1C(c1ccc(OC)cc1OC)N1CCN(c2ccccc2F)CC1 (stereo unspecified)	none (no result: HPGD block)
CC(C)Sc1nnc(NC(=O)C2CC2)s1	ALDH1A1 block 0.05µM
Cc1nnc(-c2ccccc2)c(=O)n1/N=C/c1c(O)ccc2ccccc12	JMJD2E inh inconclusive, HttQ103 aggreg 3.2µM, CBFb-RUNX1 inh inconclusive
CCn1c(N)c(C(=O)NCc2ccc3c(c2)OCO3)sc1=S	HPGD block 16µM, ALDH1A1 block 20µM
c1ccc(CN2COc3c(ccc4c5c(ccc34)CN(Cc3ccccc3)CO5)C2)cc1	none (no result: JMJD2E inh, HttQ103 aggreg, CBFb-RUNX1 inh)
Cc1ccc(C(=O)ON=C2CCN(c3ccc([N+](=O)[O-])cc3)CC2)cc1	ALDH1A1 block inconclusive
CCOC(=O)c1c(CC(C)C)csc1/N=C/C1C(=O)CCCC1=O	CBFb-RUNX1 inh inconclusive, ALDH1A1 block 11.2µM (no result: HPGD block)
CCCN=Cc1sc2ccc(OCC)cc2c1O	JMJD2E inh inconclusive, HPGD block inconclusive, ALDH1A1 block inconclusive
COCCNC(=O)c1cnn2c1NC(c1ccco1)CC2C(F)(F)F (stereo unspecified)	HPGD block 25µM, ALDH1A1 block inconclusive
CCCCCC(=O)N1CCN(CCN=CC2=C(O)CC(c3ccc(OC)c(OC)c3)CC2=O)CC1 (stereo unspecified)	ALDH1A1 block 22µM
COc1cc2c3nnc(-c4ccccc4)c-3cn(Cc3ccccc3F)c2cc1OC	JMJD2E inh 3.5µM, ALDH1A1 block inconclusive (no result: HPGD block)
CN1CC2([N+](=O)[O-])CC=C(Oc3ccccc3)C([N+](=O)[O-])(C1)C2 (stereo unspecified)	ALDH1A1 block 2.8µM
Cc1ccc(NC2=CC(=O)C(=O)c3ccccc32)cc1	JMJD2E inh 14µM, HttQ103 aggreg 10µM, HPGD block 20µM, ALDH1A1 block inconclusive
O=C(CC1SC(=O)N(c2ccccc2)C1=O)Nc1cccc2ccccc12 (stereo unspecified)	CBFb-RUNX1 inh inconclusive (no result: HPGD block, ALDH1A1 block)
